Screening data from PubChem.
Many of the other results were omitted from the sample, so hits are more common in it than they were.
IDE exosite inh = exo-site inhibitors of human IDE, primary screen, biochemical, fluorescence anisotropy, probe displacement; Insulin-degrading enzyme (Homo sapiens), P14735; purified IDE, FL-6b probe fluorescence polarization; hits give low values; z-score at 20 µM; actives 6.3% (n = 17,000); AID 1259349, 2017;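 active = z-score of -3 or lower, meaning strong loss of probe binding signal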;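 also: His-tagged human IDE residues 42-1019 made in E. coli with 30 nM FL-6b probe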
Of the large screens only hits and unclear results are named; the others gave an inactive call.

COc1cccc(CNC(=O)C[C@H]2CC[C@@H]3[C@@H](COc4ccc(NC(=O)c5cccs5)cc4C(=O)N3C)O2)c1	none
O=C(Cc1cccnc1)N1CC(=O)N2[C@H](CO)[C@H](c3ccc(/C=C/c4ccccc4)cc3)[C@@H]2C1	IDE exosite inh -5.1
COCC(=O)N1CC2(C1)CN(Cc1cccc(F)c1)[C@H](CO)c1c2c2ccc(OC)cc2n1C	none
COc1ccc(-c2ccc([C@H]3[C@H]4CN(C(=O)C5CCOCC5)CC(=O)N4[C@H]3CO)cc2)cc1	none
COc1ccccc1-c1cccc(-c2nc(C(=O)NCc3ccncc3)cc3c2[C@@H](CCO)N([S@](=O)C(C)(C)C)C3)c1	none
O=C1CN(Cc2ccc(F)cc2)C[C@@H]2[C@H](c3ccc(-c4ccccc4)cc3)[C@@H](CO)N12	none
COc1cccc(-c2ccc([C@@H]3[C@H]4CN(C(=O)c5ccncc5)CC(=O)N4[C@H]3CO)cc2)c1	IDE exosite inh -11
O=C(c1cccc(F)c1)N1CCCCN2[C@H](CO)[C@H](c3ccc(-c4cccnc4)cc3)[C@H]2C1	none
O=S(=O)(c1ccccc1F)N1CCCCN2[C@H](CO)[C@@H](c3ccc(-c4cccnc4)cc3)[C@H]2C1	none
O=C(c1ccccc1F)N1CC(=O)N2[C@H](CO)[C@@H](c3ccc(C#Cc4ccccc4)cc3)[C@@H]2C1	none
COCC(=O)N1CCCCN2[C@H](C1)[C@H](c1ccc(-c3cccc(C)c3)cc1)[C@@H]2CO	IDE exosite inh -3.04
COCC(=O)N1CCCCN2[C@@H](CO)[C@H](c3ccc(-c4ccccc4)cc3)[C@@H]2C1	none
N#Cc1cccc(-c2ccc(C3[C@@H]4CN(Cc5ccccc5)C[C@H]3N4)cc2)c1 (stereo partly specified)	none
COCC(=O)N1CCCCN2[C@H](CO)[C@H](c3ccc(-c4cccc(C)c4)cc3)[C@@H]2C1	none
OC[C@H]1[C@@H](c2ccc(-c3ccc(F)cc3)cc2)[C@@H]2CN(Cc3ccncc3)CCCCN12	none
COc1ccc(C#Cc2ccc([C@@H]3[C@H]4CN(C(=O)c5ccccc5)CC(=O)N4[C@H]3CO)cc2)cc1	none
COCC(=O)N1CCCCN2[C@H](C1)[C@@H](c1ccc(-c3ccc(F)cc3)cc1)[C@@H]2CO	none
CS(=O)(=O)N1CCCCN2[C@H](CO)[C@@H](c3ccc(C4=CCCC4)cc3)[C@H]2C1	none
O=C(Nc1cc(F)ccc1F)N[C@@H]1CC[C@H](CCn2cc(C3CCCCC3)nn2)O[C@H]1CO	none
O=C(C1CC1)N1CC(=O)N2[C@@H](CO)[C@H](c3ccc(C#CCc4ccccc4)cc3)[C@@H]2C1	none
C/C=C/c1ccc([C@@H]2[C@@H](CO)N3C(=O)CN(C(=O)Cc4cccnc4)C[C@@H]23)cc1	none
COCc1cn(CC[C@@H]2CC[C@@H](NC(=O)Nc3c(C)noc3C)[C@@H](CO)O2)nn1	none
Cc1ccccc1S(=O)(=O)N1CCCCN2[C@H](CO)[C@@H](c3ccc(-c4cccnc4)cc3)[C@@H]2C1	IDE exosite inh -11.6
O=C(C1CCC1)N1CC(=O)N2[C@H](CO)[C@@H](c3ccc(-c4ccccc4F)cc3)[C@@H]2C1	IDE exosite inh -9.06
N#C[C@H]1[C@@H](c2ccccc2C2=CCCC2)[C@@H](CO)N1S(=O)(=O)c1ccccc1	none
O=C(c1ccccc1)N1CC(=O)N2[C@H](C1)[C@@H](c1ccc(C#Cc3ccccc3)cc1)[C@@H]2CO	none
CCCNC(=O)C[C@@H]1CC[C@@H]2[C@H](COC[C@H](O)CN2C(=O)Nc2ccc(Cl)c(Cl)c2)O1	none
COc1cccc(C#Cc2ccc([C@@H]3[C@@H](CO)N4C(=O)CN(C(=O)c5ccccc5)C[C@H]34)cc2)c1	none
CO[C@H](CN(C)Cc1cc(F)ccc1F)[C@@H](C)CN([C@H](C)CO)S(=O)(=O)c1ccc(C)cc1	none
O=C(C1CCC1)N1CC(=O)N2[C@@H](CO)[C@H](c3ccc(-c4ccccc4F)cc3)[C@@H]2C1	none
CCCNC(=O)N(C)C[C@H]1[C@H](c2ccccc2)[C@@H](CO)N1C(=O)c1ccccc1	none
Cc1ccccc1S(=O)(=O)N1CC(=O)N2[C@@H](CO)[C@@H](c3ccc(C#CC4CC4)cc3)[C@@H]2C1	none
O=S(=O)(c1ccccc1F)N1CCCCN2[C@H](CO)[C@H](c3ccc(-c4ccccc4)cc3)[C@H]2C1	none
O=C(Nc1ccc(F)cc1)N1CC(=O)N2[C@H](C1)[C@H](c1ccc(C#Cc3ccccc3)cc1)[C@@H]2CO	none
COc1ccc(C#Cc2ccc([C@H]3[C@H](CO)N4C(=O)CN(C(=O)c5ccncc5)C[C@@H]34)cc2)cc1	none
O=C(c1ccncc1)N1CC(=O)N2[C@H](CO)[C@H](c3ccc(/C=C/c4ccccc4)cc3)[C@@H]2C1	IDE exosite inh -9.51
Cc1ccccc1S(=O)(=O)N1CCCCN2[C@@H](CO)[C@@H](c3ccc(-c4cncnc4)cc3)[C@@H]2C1	IDE exosite inh -4.33
O=C(c1ccccc1F)N1CC(=O)N2[C@@H](CO)[C@H](c3ccc(-c4ccc(F)cc4)cc3)[C@@H]2C1	none
Cn1cnc(S(=O)(=O)N2C[C@H](O)COC[C@H]3O[C@H](CC(=O)NCc4cccc(F)c4)CC[C@@H]32)c1	none
COCC(=O)N1CCCCN2[C@@H](CO)[C@H](c3ccc(-c4ccc(F)cc4)cc3)[C@@H]2C1	none
COc1cc(CN2[C@@H]3CNC[C@H]2C3c2ccc(-c3ccccc3)cc2)cc(OC)c1 (stereo partly specified)	none
